# Assay results as given in PubChem BioAssay (NCATS).
# Values without a mark were called inactive. Results filed as inconclusive are left out. Entries that show only a call come without a potency. Activity calls are given as the source filed them. Unless noted, calls come from the whole dose curve; as a rule, active = well fitted curve in the direction sought with a large enough effect; inconclusive = small, poorly fitted or top-dose-only effect, or another doubt; inactive = no such curve, though single readings can be large; an effect the other way counts as inactive or inconclusive.
# What was measured:
# [1] = biological target: Cytochrome P450 1A2 (Homo sapiens) (UniProt P05177); test: p450-cyp1a2 (AID 410; calls by dose curve; note: potency is the fitted concentration of half-maximal effect)
# Sequence of Cytochrome P450 1A2 (Homo sapiens) (P05177 whole entry, looked up): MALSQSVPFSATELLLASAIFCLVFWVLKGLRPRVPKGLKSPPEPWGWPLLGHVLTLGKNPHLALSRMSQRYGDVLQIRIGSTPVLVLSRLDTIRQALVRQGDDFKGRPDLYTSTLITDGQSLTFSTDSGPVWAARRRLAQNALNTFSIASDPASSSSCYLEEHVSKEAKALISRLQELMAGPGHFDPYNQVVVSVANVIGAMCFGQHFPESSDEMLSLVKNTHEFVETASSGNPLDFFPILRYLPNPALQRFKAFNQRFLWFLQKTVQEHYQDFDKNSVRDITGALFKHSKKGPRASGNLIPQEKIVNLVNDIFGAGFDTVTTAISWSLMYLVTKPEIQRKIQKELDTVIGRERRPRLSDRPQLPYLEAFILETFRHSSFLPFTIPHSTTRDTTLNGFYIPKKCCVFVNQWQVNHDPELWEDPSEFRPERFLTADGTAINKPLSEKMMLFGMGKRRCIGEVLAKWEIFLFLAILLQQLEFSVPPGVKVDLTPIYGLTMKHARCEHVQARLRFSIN
# Summary of the method: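 Luminescent readout of luciferin formed from Luciferin-ME by human CYP1A2; data normalized against complete inhibition by 57 uM furafylline. Enzyme 20nM, substrate 100uM at Km, 100mM KPO4 buffer, 60 min reaction at room temperature.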
# [2] = biological target: Glucocorticoid receptor (Homo sapiens) (UniProt P04150); test: GR-GFP Redistribution (AID 450;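 active = compounds whose dose series gives a full or clear partial fitted curve of increased nuclear translocation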; note: potency is the fitted concentration of half-maximal effect); conditions: U2OS GR-GFP nuclear translocation, laser cytometry, 2 h
# Sequence of Glucocorticoid receptor (Homo sapiens) (P04150 whole entry, looked up, the tested form may be a part): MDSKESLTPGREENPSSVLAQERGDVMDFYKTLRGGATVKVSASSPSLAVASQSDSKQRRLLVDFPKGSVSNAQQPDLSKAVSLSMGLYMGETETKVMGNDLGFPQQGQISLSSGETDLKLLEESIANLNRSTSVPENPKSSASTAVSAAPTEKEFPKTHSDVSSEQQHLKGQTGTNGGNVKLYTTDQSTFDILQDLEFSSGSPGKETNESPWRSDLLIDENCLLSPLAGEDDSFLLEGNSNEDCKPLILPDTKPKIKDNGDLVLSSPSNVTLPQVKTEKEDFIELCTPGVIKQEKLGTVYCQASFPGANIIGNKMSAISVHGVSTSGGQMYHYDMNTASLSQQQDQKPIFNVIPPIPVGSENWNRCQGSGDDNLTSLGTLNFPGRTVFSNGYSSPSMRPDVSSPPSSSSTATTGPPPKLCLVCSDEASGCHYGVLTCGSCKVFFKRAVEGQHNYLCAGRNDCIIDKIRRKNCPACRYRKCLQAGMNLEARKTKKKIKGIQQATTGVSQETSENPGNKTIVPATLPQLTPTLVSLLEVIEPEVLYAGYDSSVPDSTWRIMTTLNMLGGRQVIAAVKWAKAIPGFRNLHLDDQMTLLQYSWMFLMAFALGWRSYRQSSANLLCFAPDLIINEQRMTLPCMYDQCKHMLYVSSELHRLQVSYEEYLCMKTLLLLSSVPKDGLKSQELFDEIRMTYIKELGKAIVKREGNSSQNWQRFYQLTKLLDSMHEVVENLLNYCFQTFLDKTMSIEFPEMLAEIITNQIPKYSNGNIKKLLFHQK
# [3] = biological target: Mitogen-activated protein kinase 10 (Mus musculus) (UniProt Q61831); test: JNK3 AlphaScreen Assay (AID 530; active = well fitted curve in either direction with a large enough effect, not every such curve was filed as active;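 note: kinase came from lysate of stimulated human HepG2 cells; signal reports phosphorylation of biotinylated GST-cJun 1-79 at Ser73 with 10 µM ATP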)
# Summary of the method: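 Compound titrations were preincubated 15 minutes at room temperature with substrate, antibody and pre-activated JNK3-containing HepG2 lysate. Reactions were started with 10 uM ATP and stopped with EDTA-containing bead buffer for AlphaScreen detection.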
# [4] = biological target: 3',5'-cyclic-AMP phosphodiesterase 4B (Homo sapiens) (UniProt Q07343); test: qHTS Assay for Inhibitors of PDE-IV (AID 607; active = well fitted activation curve with a large enough effect in the main read-out, with a control signal flat, not every such curve was filed as active)
# Sequence of 3',5'-cyclic-AMP phosphodiesterase 4B (Homo sapiens) (Q07343 whole entry, looked up): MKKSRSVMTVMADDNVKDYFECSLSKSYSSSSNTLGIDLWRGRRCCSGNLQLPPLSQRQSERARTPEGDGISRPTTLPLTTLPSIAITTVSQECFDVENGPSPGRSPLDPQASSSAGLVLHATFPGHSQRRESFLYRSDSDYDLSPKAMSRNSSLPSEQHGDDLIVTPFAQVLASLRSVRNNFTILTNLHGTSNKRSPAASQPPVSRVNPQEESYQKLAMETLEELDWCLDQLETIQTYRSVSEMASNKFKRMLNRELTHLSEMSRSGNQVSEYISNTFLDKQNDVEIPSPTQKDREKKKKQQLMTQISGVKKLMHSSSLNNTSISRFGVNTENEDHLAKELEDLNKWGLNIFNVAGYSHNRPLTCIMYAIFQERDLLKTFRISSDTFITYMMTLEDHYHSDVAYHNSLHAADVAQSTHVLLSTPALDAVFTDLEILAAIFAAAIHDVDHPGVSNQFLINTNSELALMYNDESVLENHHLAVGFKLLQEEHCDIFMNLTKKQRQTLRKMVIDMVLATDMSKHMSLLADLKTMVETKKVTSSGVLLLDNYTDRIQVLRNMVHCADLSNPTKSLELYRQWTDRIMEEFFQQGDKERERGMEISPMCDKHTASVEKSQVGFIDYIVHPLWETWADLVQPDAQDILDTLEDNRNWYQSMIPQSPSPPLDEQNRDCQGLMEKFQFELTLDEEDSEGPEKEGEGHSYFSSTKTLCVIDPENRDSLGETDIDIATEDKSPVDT
# Summary of the method: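 Live HEK293 cells with a modified cyclic nucleotide-gated (CNG) channel report intracellular cAMP via membrane-potential dye fluorescence (ex 535/em 590 nm). Endogenous PDE-IV was targeted. Compounds were tested at up to 22.9 uM final; RO 20-1724 100 uM served as control.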
# [5] = biological target: Ubiquitin carboxyl-terminal hydrolase 1 (Homo sapiens) (UniProt O94782); test: Inhibitors of USP1/UAF1: Pilot qHTS (AID 504865);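 note: rhodamine fluorescence freed from ubiquitin-rhodamine substrate followed over time; top concentration of the series differs between compounds; nearly all actives have a fitted effect of over 35% in size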
# Sequence of Ubiquitin carboxyl-terminal hydrolase 1 (Homo sapiens) (O94782 whole entry, looked up): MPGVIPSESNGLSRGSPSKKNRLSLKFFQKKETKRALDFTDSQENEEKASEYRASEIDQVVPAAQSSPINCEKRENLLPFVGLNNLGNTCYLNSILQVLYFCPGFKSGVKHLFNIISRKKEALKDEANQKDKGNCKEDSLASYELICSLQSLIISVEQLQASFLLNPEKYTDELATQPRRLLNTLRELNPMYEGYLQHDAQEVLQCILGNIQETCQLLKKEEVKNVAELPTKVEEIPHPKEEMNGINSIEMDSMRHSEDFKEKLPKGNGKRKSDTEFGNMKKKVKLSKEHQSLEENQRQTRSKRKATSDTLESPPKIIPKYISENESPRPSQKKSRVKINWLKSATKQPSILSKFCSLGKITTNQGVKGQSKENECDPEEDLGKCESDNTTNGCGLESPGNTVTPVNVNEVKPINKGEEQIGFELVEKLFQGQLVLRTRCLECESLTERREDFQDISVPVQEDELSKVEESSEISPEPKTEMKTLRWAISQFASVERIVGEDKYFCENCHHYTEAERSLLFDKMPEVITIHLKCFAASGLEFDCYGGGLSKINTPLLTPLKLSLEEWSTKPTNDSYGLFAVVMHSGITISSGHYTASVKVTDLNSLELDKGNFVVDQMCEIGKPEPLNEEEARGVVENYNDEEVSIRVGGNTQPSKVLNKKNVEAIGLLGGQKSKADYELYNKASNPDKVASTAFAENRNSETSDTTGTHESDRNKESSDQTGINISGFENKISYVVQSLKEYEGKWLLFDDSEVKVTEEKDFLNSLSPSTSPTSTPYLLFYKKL
# Summary of the method: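 Enzyme-free wells gave the negative control, while test wells held 1nM USP1/UAF1 preincubated with compound for 15 min at room temperature. Ub-Rho at 150nM final started the reaction, and fluorescence at 480/540 nm was recorded kinetically.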
# [6] = biological target: DNA dC->dU-editing enzyme APOBEC-3G (Homo sapiens) (UniProt Q9HC16); test: qHTS for inhibitors of Vif-A3G interactions: Validation (AID 588379)
# Sequence of DNA dC->dU-editing enzyme APOBEC-3G (Homo sapiens) (Q9HC16 whole entry, looked up): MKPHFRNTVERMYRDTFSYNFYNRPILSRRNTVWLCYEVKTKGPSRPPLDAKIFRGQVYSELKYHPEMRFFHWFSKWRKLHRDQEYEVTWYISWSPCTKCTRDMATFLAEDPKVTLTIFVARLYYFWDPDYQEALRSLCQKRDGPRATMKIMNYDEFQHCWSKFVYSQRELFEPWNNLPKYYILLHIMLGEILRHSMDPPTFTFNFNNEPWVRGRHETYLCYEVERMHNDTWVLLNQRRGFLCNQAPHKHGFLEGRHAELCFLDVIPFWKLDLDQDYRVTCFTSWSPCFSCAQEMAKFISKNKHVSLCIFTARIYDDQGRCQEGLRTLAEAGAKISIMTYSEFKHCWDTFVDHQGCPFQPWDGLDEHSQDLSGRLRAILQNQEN
# Summary of the method: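 HeLa cells stably expressing Vif and A3G-eYFP, 700 cells/well, incubated overnight at 37 deg C, then exposed to compound overnight at 37 deg C. Inhibition of Vif-mediated degradation read as increased yellow fluorescence (Ex 488/Em 500-530) by laser-scanning cytometry.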
# [7] = test system: Zika virus NS2B-NS3 protease; test: Primary screen GU AMC qHTS for Zika virus inhibitors (AID 1347154); note: nearly all actives have a fitted effect of over 70% in size
# Summary of the method: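 Fluorogenic AMC-substrate cleavage by noncovalent NS2B-NS3 protease complex (25 nM, pH 8.0 Tris buffer with Tween 20) followed for 15 minutes at room temperature (~20% conversion). Percent inhibition from ex340/em450 signal change, fitted by 4-parameter Hill equation.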
# [8] = Primary qHTS for small molecule stabilizers of the endoplasmic reticulum resident proteome: Secreted ER Calcium Modulated Protein (SERCaMP) assay (AID 1508630)
# Summary of the method: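 GLuc-SERCaMP-expressing SH-SY5Y cells, pretreated 16 h with compound, are challenged with thapsigargin to empty ER calcium stores; after 4 h, coelenterazine is added directly to the medium and luminescence is imaged.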
# [9] = biological target: Glucocorticoid receptor (Homo sapiens) (UniProt P04150); test: GR-EFC Redistribution (AID 451; calls by dose curve; note: potency is the fitted concentration of half-maximal effect); conditions: CHO-K1 GR-EFC translocation, beta-gal luminescence, 2 h
# Summary of the method: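 Translocation of GR-ED fusion to nuclear EA restores b-gal, read by luminescence after 1 h room-temperature detection. Engineered CHO-K1 biosensor cells, 1,000/well, exposed 2 h at 37 C to titrations up to 46 uM final.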
# [10] = biological target: Cytochrome P450 3A4 (Homo sapiens) (UniProt P08684); test: qHTS Assay for Inhibitors and Substrates of Cytochrome P450 3A4 (AID 884); note: nearly all actives have a fitted effect of over 50% in size
# Sequence of Cytochrome P450 3A4 (Homo sapiens) (P08684 whole entry, looked up): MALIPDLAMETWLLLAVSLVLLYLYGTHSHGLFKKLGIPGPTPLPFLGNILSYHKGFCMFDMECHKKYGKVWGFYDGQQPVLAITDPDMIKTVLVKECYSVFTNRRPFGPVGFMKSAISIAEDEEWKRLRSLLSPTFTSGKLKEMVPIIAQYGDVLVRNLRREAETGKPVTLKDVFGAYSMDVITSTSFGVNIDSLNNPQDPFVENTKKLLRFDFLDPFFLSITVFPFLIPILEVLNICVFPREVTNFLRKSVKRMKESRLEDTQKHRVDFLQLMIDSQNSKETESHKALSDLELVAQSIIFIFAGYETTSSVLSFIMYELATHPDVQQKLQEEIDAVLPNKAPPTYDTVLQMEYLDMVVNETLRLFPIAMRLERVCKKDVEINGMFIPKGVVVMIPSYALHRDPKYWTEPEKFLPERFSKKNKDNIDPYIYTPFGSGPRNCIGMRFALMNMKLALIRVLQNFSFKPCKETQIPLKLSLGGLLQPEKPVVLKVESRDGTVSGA
# Summary of the method: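 20 nM human CYP3A4 with 25 uM Luciferin-PPXE (at KM) in 200 mM KPO4, preincubated 10 min with compound; NADPH regeneration started a 60 min RT reaction. Luciferin detected by luminescence, normalized to 57 uM ketoconazole as full inhibition.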
# [11] = biological target: DNA repair nuclease/redox regulator APEX1 (Homo sapiens) (UniProt P27695); test: qHTS Validation Assay for Inhibitors of the Human Apurinic/apyrimidinic Endonuclease 1 (APE1) (AID 1705;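 note: TAMRA fluorescence gain over two minutes as APE1 cuts a quenched THF abasic duplex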)
# Summary of the method: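 Substrate: 50 nM final fluorophore/quencher THF-abasic duplex. Enzyme preincubated with compounds 15 min, RT. Progress derived from fluorescence difference, third minus first kinetic read.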
# [12] = Counterscreen for APE1 Inhibitors: Fluorescent Dye Displacement Validation Assay (AID 1707)
# Summary of the method: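 ThO 250 nM + dsDNA 50 nM (THF abasic site, 5'-TAMRA), Tris-HCl pH7.5/50mM NaCl/2 mM MgCl2/0.01% Tween-20; compounds pin-transferred; ex 480/em 540 nm endpoint. Neutral = no compound; no-DNA ThO wells = negative control.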
# [13] = biological target: Endonuclease 4 (Escherichia coli (strain K12)) (UniProt P0A6C1); test: Counterscreen for APE1 Inhibitors: qHTS Validation Assay for Inhibitors of Endonuclease IV (AID 1708)
# Summary of the method: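 qHTS concentration-response format; LOPAC1280 tested under APE1-screen conditions. 2 nM enzyme, 15 min compound preincubation at RT, then 50 nM TAMRA/BHQ-2 abasic substrate; kinetic fluorescence read, three reads at 60 s intervals.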
# [14] = qHTS for differential inhibitors of proliferation of Plasmodium falciparum line Dd2 (AID 1882); conditions: Potency: Plasmodium falciparum Dd2 proliferation inhibition; note: nearly all actives have a fitted effect of over 65% in size
# Summary of the method: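 Dd2-infected erythrocytes (0.3% parasitemia, 2.5% hematocrit final) incubated with compound 72 h at 37 C, 5% CO2; lysed with saponin/Triton buffer containing SYBR Green I, incubated overnight in the dark, then read by fluorescence (485/535 nm). Normalized to 0.29 uM artemisinin and DMSO.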
# [15] = qHTS for differential inhibitors of proliferation of Plasmodium falciparum line W2 (AID 1883); conditions: Potency: Plasmodium falciparum W2 proliferation inhibition;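 note: potency is the fitted concentration of half-maximal effect; parasites grown with compound for 72 h before lysis and staining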
# [16] = biological target: Ferritin light chain (Equus caballus) (UniProt P02791); test: qHTS Validation Assay for Identification of Novel General Anesthetics (AID 2323)
# Sequence of Ferritin light chain (Equus caballus) (P02791 2-175 limits assumed): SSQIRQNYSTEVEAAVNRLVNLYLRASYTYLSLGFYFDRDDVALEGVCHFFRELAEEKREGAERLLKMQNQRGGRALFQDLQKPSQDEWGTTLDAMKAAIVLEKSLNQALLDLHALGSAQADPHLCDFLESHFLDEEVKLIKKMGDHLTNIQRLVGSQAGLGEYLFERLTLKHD
# Summary of the method: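 Normalized fluorescence response, scaled between free 1-AMA and 1-AMA/apoferritin complex, fitted to a four-parameter Hill equation for concentration-effect values. Binding mix: 10 uM horse-spleen apoferritin, 50% saturated 1-AMA in PBS; read 380/535 nm after 10 min.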
# [17] = biological target: ATP-dependent DNA helicase Q1 (Homo sapiens) (UniProt P46063); test: qHTS Validation Assay for Inhibitors of RecQ-Like Dna Helicase 1 (RECQ1) (AID 2353)
# Summary of the method: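 50 nM RECQ1T1 preincubated 15 min with compound in Tris pH 8.0 buffer with MgCl2, DTT, Tween-20 and 2.5 ug/ml poly(dI-dC); started with 200 nM TAMRA/BHQ-2 forked duplex and 2 mM ATP. Unwinding read as fluorescence (525/598 nm), two reads 2 h apart.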
# [18] = biological target: RecQ-like DNA helicase BLM (Homo sapiens) (UniProt P54132); test: qHTS Validation Assay for Inhibitors of Bloom's syndrome helicase (BLM) (AID 2364)
# Summary of the method: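 Forked 20-bp duplex substrate (200 nM, TAMRA/BHQ-2) plus 2 mM ATP added after 15 min compound preincubation with 50 nM enzyme, pH 8.0, poly(dI-dC) 2.5 ug/ml. Strand separation followed by fluorescence (525/598 nm) over 2 h, normalized to enzyme-free and DMSO controls.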
# [19] = Validation screen for inhibitors of Lassa infection (AID 463096; calls by dose curve; note: potency is the fitted concentration of half-maximal effect)
# [20] = biological target: Transient receptor potential cation channel subfamily V member 1 (Homo sapiens) (UniProt Q8NER1); test: HTS Assay for Compounds that Act as Enhancers of the Vanilloid Receptor 1 (AID 488979)
# Sequence of Transient receptor potential cation channel subfamily V member 1 (Homo sapiens) (Q8NER1 whole entry, looked up): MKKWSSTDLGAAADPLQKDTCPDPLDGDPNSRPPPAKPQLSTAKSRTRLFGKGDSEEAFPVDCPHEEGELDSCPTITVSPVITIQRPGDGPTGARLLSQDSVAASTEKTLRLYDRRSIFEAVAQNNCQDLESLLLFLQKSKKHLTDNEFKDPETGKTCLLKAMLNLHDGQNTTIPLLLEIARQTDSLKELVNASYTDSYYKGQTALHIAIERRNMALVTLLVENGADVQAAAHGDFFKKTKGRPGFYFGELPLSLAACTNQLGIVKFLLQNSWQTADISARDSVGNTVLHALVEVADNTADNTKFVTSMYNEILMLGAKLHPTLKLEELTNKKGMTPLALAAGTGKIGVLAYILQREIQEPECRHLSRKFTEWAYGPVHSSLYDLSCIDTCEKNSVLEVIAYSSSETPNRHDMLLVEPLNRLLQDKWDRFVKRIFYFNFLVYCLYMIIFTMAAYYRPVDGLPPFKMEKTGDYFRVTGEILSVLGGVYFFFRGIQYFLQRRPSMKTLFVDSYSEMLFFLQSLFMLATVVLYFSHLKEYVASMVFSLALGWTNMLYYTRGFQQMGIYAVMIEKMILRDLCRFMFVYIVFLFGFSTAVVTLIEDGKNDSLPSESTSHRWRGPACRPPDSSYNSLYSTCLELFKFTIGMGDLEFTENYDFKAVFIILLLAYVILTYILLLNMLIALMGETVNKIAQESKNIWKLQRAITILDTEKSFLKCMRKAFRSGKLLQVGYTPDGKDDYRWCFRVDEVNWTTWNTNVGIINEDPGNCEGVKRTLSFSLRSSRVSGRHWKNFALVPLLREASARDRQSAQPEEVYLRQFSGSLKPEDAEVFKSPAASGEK
# Summary of the method: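 Calcium influx kinetics via Fluo-8 (480/520 nm) in TRPV1-expressing cells, 2000/well cultured overnight at 35.5C. Compound-alone read 3 min (agonist phase), followed by EC20 capsaicin challenge for 2 min (enhancer phase).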
# [21] = biological target: Thyrotropin-releasing hormone receptor (Homo sapiens) (UniProt P34981); test: qHTS for Small Molecule Agonists and Allosteric Enhancers of Human TRH Receptor: Validation Screen for Agonists (AID 493127;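 active = calcium activation more than 3 SD above the typical response in the agonist read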;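 note: intracellular calcium rise by fluo-8 fluorescence before TRH EC20 addition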); conditions: TRH receptor agonist cell assay; at 2 µM; stronger effect = higher value
# Summary of the method: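 Cells 2000/well, 10% FCS, 18 h 33.5C/5% CO2 → fluo-8 Ca dye, RT 30 min–1.5 h → FDSS baseline 10 × 1 s → compound added → 230 cycles (1 s/cycle) agonist mode. TRH controls.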
# [22] = biological target: Galactokinase (Homo sapiens) (UniProt P51570); test: qHTS Validation Assay for Inhibitors of Human Galactokinase (GALK) (AID 493189)
# Summary of the method: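 Enzyme activity is inferred from ATP consumption: human GALK phosphorylates galactose (100 uM) using 35 uM ATP for 1 h at room temperature, and luciferase-based Kinase-Glo Plus reports unconsumed ATP.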
# [23] = biological target: Voltage-gated inwardly rectifying potassium channel KCNH2 (Homo sapiens) (UniProt Q12809); test: qHTS Assay for Small Molecule Inhibitors of the Human hERG Channel Activity (AID 588834);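 note: top concentration of the series differs between compounds; lower thallium flux fluorescence means stronger hERG block; nearly all actives have a fitted effect of over 50% in size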
# Summary of the method: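 Blockade is seen as reduced FluxOR thallium-flux fluorescence in U2OS cells expressing hERG from a BacMam construct, in Opti-MEM with 2% FCS. Concentration-response data fitted to the Hill equation for AC50.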
# [24] = AP1 Signaling Pathway (AID 357; active = well fitted curve in either direction with a large enough effect, not every such curve was filed as active;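 note: ME-180 reporter cells stimulated with EGF at its EC50 level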)
# Summary of the method: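 Cells are seeded overnight, exposed to compound titrations and an EC50 level of EGF for 5 hours at 37 °C, then loaded with CCF4 dye for 2.5 hours. Beta-lactamase activity under the AP-1 element is read as a blue/green ratio.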
# [25] = NFAT Signaling Pathway (AID 444; active = well fitted curve in either direction with a large enough effect, not every such curve was filed as active;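 note: carbachol stimulus at about its EC50 of 1 µM final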); conditions: Jurkat NFAT-bla M1, carbachol, beta-lactamase ratio, 5 h; at 17.2 µM (top of the series)
# Summary of the method: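 Read-out: CCF4 FRET ratio (460 nm/530 nm) after 1 h RT dye loading, used for %activity and AC50 from titration series. Cells: Jurkat NFAT-β-lactamase/M1 line, treated with compound plus 1 uM carbachol for 5 h, 37 °C.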
# [26] = Stat Signaling Pathway (AID 446; active = well fitted curve in either direction with a large enough effect, not every such curve was filed as active;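 note: ME-180 cervical cancer cells given 40 pM IL-6 alongside compound; SIE-controlled beta-lactamase reporter measured as 460/530 nm FRET emission ratio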)
# Summary of the method: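 IL-6/STAT signaling read in ME-180 cells via an SIE beta-lactamase reporter. Stimulus was 40 pM IL-6 (its AC50) for 5 hrs, so both activation and inhibition register.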
# [27] = biological target: Cytochrome P450 2C9 (Homo sapiens) (UniProt P11712); test: qHTS Assay for Inhibitors and Substrates of Cytochrome P450 2C9 (AID 883); note: nearly all actives have a fitted effect of over 60% in size
# Summary of the method: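 Inhibition of CYP2C9 is scored as loss of luminescence, with 57uM sulphaphenazole defining 100% inhibition. Substrate Luciferin-H is used at 100uM, equal to its KM; enzyme at 10nM in 25mM KPO4, 60 min at 37C with NADPH regeneration.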
# [28] = biological target: Cytochrome P450 3A4 (Homo sapiens) (UniProt P08684); test: qHTS Assay for Activators of Cytochrome P450 3A4 (AID 885); note: nearly all actives have a fitted effect of over 65% in size
# Summary of the method: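 Quantitative HTS format: compounds preincubated with 20nM human CYP3A4 and Luciferin-PPXE substrate at KM, reaction started by NADPH regeneration, stopped after 60 min, luciferase luminescence read 20 min later.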
smiles,measurement,setting,value
CCC[C@@H]1CC2=CC(=O)CC[C@]2(C)[C@@H]2CC[C@@]3(C)[C@H](CC[C@]3(O)CCC(=O)O)[C@H]12,Potency,[1],inactive
same,Potency,[2],> 46 µM
same,outcome,[3],inactive
same,Potency,[4],inactive
same,Potency,[5],inactive
same,Potency,[6],inactive
same,Potency,[7],inactive
same,Potency,[8],inactive
NC(N)=Nc1ccc2[nH]c3c(c2c1)C[C@]1(O)[C@@H]2Cc4ccc(O)c5c4[C@]1(CCN2CC1CC1)[C@@H]3O5,Potency,[1],inactive
same,Potency,[2],> 46 µM
same,Potency,[9],> 46 µM
same,outcome,[3],inactive
same,Potency,[4],inactive
same,Potency,[5],inactive
same,Potency,[6],inactive
same,Potency,[7],inactive
same,Potency,[8],inactive
C[C@@H]1O[C@@H](O[C@H]2C[C@@H](O)[C@]3(CO)[C@@H]4C(CC[C@]3(O)C2)[C@@]2(O)CC[C@H](C3=CC(=O)OC3)[C@@]2(C)C[C@H]4O)[C@H](O)[C@H](O)[C@H]1O (stereo partly drawn),Potency,[10],inactive
same,Potency,[11],inactive
same,Potency,[12],inactive
same,outcome,[13],inactive
same,Potency,[14],inactive
same,Potency,[15],11.2 µM (active)
same,outcome,[16],inactive
same,Potency,[17],inactive
same,Potency,[18],inactive
same,Potency,[19],0.1 µM (active)
same,outcome,[20],inactive
same,activation,[21],0.375%
same,outcome,[22],inactive
same,Potency,[6],inactive
same,Potency,[23],inactive
same,Potency,[7],inactive
same,Potency,[8],inactive
COC1=CC(=O)OC(/C=C/c2ccccc2)C1 (stereo not drawn),outcome,[24],inactive
same,"activity change, negative = inhibition",[25],-0.501%
same,outcome,[26],inactive
same,Potency,[2],> 20.6 µM
same,Potency,[7],inactive
same,Potency,[8],inactive
CN1CCN(C(=O)OC2c3nccnc3C(=O)N2c2ccc(Cl)cn2)CC1 (stereo not drawn),outcome,[24],inactive
same,"activity change, negative = inhibition",[25],3%
same,outcome,[26],inactive
same,Potency,[7],inactive
same,Potency,[8],inactive
COC(=O)CN1CN(c2ccccc2)C2(CCN(Cc3ccc4ccccc4c3)CC2)C1=O,Potency,[1],inactive
same,Potency,[2],> 46 µM
same,Potency,[9],> 46 µM
same,outcome,[3],inactive
same,Potency,[4],inactive
same,Potency,[27],inactive
same,Potency,[28],inactive
same,Potency,[6],inactive
same,Potency,[7],inactive
same,Potency,[8],inactive
O=C1/C(=C\c2ccccc2)C[C@@]2(O)[C@H]3Cc4ccc(O)c5c4[C@@]2(CCN3CC2CC2)[C@@H]1O5,Potency,[1],31.6 µM (active)
same,Potency,[2],> 46 µM
same,Potency,[9],> 46 µM
same,Potency,[28],inactive
same,Potency,[5],inactive
same,Potency,[6],inactive
same,Potency,[7],inactive
same,Potency,[8],inactive
